In all, about 310,000 compounds went through this assay and about 2,200 (0.71%) showed an effect of 50% or more. Effects have a minus sign here. The sample as a whole holds a higher share of strong results than the screen did.
Molecular target: human ether-à-go-go-related gene (hERG) potassium channel (human, UniProt Q12809)
Test: primary screen, population patch clamp on CHO cells stably expressing hERG; higher = less effect of the substance

Chain of human ether-à-go-go-related gene (hERG) potassium channel (Q12809 whole entry, looked up): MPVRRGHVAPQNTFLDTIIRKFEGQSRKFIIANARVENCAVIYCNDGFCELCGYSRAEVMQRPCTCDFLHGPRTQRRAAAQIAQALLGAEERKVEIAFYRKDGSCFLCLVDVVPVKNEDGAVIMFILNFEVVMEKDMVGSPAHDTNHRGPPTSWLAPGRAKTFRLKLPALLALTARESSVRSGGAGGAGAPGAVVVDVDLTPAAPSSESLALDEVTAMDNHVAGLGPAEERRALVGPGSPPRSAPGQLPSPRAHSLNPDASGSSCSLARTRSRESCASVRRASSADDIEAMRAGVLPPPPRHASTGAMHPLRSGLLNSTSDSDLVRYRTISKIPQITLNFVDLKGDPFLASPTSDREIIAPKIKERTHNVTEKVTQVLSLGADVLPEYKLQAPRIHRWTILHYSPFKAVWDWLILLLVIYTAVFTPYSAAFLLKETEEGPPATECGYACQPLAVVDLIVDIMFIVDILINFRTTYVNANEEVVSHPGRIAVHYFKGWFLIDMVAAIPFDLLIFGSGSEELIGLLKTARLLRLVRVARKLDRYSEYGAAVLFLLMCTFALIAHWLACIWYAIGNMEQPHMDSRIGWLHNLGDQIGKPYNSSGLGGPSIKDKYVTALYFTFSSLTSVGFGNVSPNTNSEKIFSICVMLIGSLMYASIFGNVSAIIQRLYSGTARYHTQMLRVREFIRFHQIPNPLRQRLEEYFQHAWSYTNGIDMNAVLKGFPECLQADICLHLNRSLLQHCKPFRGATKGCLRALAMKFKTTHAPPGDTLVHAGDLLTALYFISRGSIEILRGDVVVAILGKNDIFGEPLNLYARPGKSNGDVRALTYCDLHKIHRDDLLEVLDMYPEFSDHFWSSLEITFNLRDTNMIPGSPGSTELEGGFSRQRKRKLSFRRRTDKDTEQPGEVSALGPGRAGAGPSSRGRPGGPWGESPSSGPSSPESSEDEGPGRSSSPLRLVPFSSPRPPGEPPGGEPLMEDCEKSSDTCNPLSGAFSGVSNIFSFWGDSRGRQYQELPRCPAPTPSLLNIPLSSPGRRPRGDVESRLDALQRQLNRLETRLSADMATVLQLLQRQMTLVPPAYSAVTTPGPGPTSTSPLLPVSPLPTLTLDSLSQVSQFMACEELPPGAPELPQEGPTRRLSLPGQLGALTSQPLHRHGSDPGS

| Compound | hERG current change (%, negative = inhibition) at 1uM [%] |
| --- | --- |
| CCOC(=O)c1ccc(CSc2nnc(N)s2)cc1 | 5.39 |
| Cc1[nH]c2ccccc2c1/C=C/c1nc2ccccc2c(=O)n1-c1ccc([N+](=O)[O-])cc1 | -1.09 |
| CCc1ccc2c(CN3CCN(Cc4ccccc4)CC3)cc(=O)oc2c1 | -84.6 |
| O=C(CN1CCCCC1)Nc1cc(Cl)ccc1Cl | -0.089 |
| COc1ccc(OC)c(NC(=O)COC(=O)C2CCN(C(=O)c3ccc(Cl)cc3)CC2)c1 | -49.1 |
| Cc1ccc(C)c(NC(=O)C2CC(O)CN2C(=O)OCc2ccccc2)c1 (centres unmarked) | 2.34 |
| COc1ccc(-n2ncc3c2CC(C)(C)CC3NC(=O)CCn2cncn2)cc1 (centres unmarked) | -5.06 |
| Cn1cnnc1SC(C(=O)Nc1ccc(F)cc1)c1ccccc1 (centres unmarked) | 4.93 |
| Cc1ccc(Cl)cc1N1CCN(C(=O)CNC(=O)c2ccc(Br)o2)CC1 | 4.64 |
| O=[N+]([O-])c1ccc(C2=CSC3=NCCN23)cc1 | -0.955 |
| CC(C)(C)NC(=O)C1Cc2ccccc2CN1S(=O)(=O)c1ccc(F)cc1 (centres unmarked) | 3.91 |
| C#CCn1c(=NC(=O)c2ccc(Cl)s2)sc2cccc(OC)c21 | 14.9 |
| CC(C)n1cc(CN2CCC(n3nccc3NC(=O)C3CCCC3)CC2)cn1 | 6.1 |
| COc1cccc(C(=O)C2CCCN(Cc3ccccn3)C2)c1 (centres unmarked) | -0.481 |
| CCOc1ccc(NC(=O)CN2CCN(CC(=O)Nc3ccc(OC)cc3OC)CC2)cc1 | -58.2 |
| O=C(NCc1ccco1)c1cc2n(n1)C(C(F)(F)F)CC(c1ccc(F)cc1)N2 (centres unmarked) | -4.18 |
| COc1cccc(NC(=O)CN2C(=O)COc3ccc(Cl)cc32)c1 | 8.19 |
| Cc1ccc(-c2csc(N(CCCN3CCOCC3)C(=O)c3ccco3)n2)cc1.Cl | -4.11 |
| COc1cc(NC(=O)CN(C)C2CCCCC2)c(C)cc1[N+](=O)[O-] | 6.09 |
| Cc1ccc(NC(=O)CSc2ccccc2NC(=O)c2cccc(Cl)c2)cc1Cl | 0.293 |
| CC(=O)Nc1ccc(Nc2c3c4c(cccc4n(C)c2=O)C(=O)c2ccccc2-3)cc1 | 10.6 |
| Cc1ccc(-n2cc(CN3CCC(CO)(Cc4ccccc4)CC3)cn2)cc1 | -22 |

| Compound | hERG current change (%, negative = inhibition) at 1uM [%] |
| --- | --- |
| CCOc1ccc(NC(=O)CN2CCN(CC(=O)Nc3ccc4c(c3)OCO4)CC2)cc1 | -80.9 |
| Cl.OC(COCC1COc2ccccc2O1)CN1CCN(c2ccc(F)cc2)CC1 (centres unmarked) | -57.6 |
| Cc1ccccc1N1CCN(Cc2nc(Cc3ccccc3)no2)CC1 | 8.68 |
| CCCn1c2ccccc2c2cnn(CC(=O)NCCN(C)C)c(=O)c21 | -12.5 |
| Cc1ccc(C2=N/C(=C\c3cccnc3)C(=O)O2)cc1 | 3.52 |
| CC(C)C[C@H]1CN=C(Nc2ccccc2)N1CCC(C)c1ccccc1 (some centres unmarked) | -8.04 |
| O=C1Nc2c(c(=O)[nH]c(=O)n2Cc2ccccc2)C1(NS(=O)(=O)c1ccccc1)C(F)(F)F (centres unmarked) | 14.5 |
| O=C(/C=C/c1ccc(F)cc1)Nc1cc(S(=O)(=O)N2CCOCC2)ccc1N1CCCC1 | -60.3 |
| Cc1cc(N2CCN(c3ccccc3)CC2)n2cc(-c3ccccc3)nc2n1 | -16.4 |
| Cc1ccc(N2CCN(c3ncccc3[N+](=O)[O-])CC2)c(C)c1 | 17.2 |
| Cc1nc2nc(N)nn2c(C)c1C/C=C/c1ccccc1 | 2.83 |
| Cc1ccc(CSc2ccc3nnc(-c4ccccn4)n3n2)cc1 | -36.5 |
| Cc1ccccc1CNC1CCCCC1.Cl | 2.15 |
| CC(C)OCCCn1c(=NC(=O)c2cccs2)c(C#N)cc2c(=O)n3ccccc3nc21 | -67.1 |
| Cc1cc(F)c(F)c(C(=O)N2CCC(C)CC2)c1Cl | 5.24 |
| CCOc1cc(C2NC(=O)NC(C)=C2C(=O)OC(C)CC)cc(Br)c1O (centres unmarked) | 10.2 |
| Cn1c(N)c(C(=O)COC(=O)c2ccccc2NCc2ccco2)c(=O)n(C)c1=O | 9.3 |
| Cc1ccc([C@H]2C(C#N)=C(N)Oc3cc(C)oc(=O)c32)o1 | 12.8 |
| CN(CC(=O)Nc1ccccc1Br)C(=O)c1sccc1-c1ccccc1 | -0.469 |
| COc1ccc(C2NN=C(c3ccc(C)cc3)S2)cc1OC (centres unmarked) | 16.1 |
| COc1cccc(Nc2cc(C)nc3ccccc23)c1 | -65.2 |
| Cc1oc(-c2ccc(Cl)cc2)nc1CN1CCCC(C(=O)NC2CC2)C1 (centres unmarked) | -18.2 |

| Compound | hERG current change (%, negative = inhibition) at 1uM [%] |
| --- | --- |
| Clc1ccc(CN2CCC(c3nc4ccc(Cl)cc4[nH]3)CC2)cc1 | -78.7 |
| Cc1cc(NC(=O)c2cc3cccc([N+](=O)[O-])c3[nH]2)ccc1F | 11.5 |
| COc1ccc(-n2cc(CNC3CCN(C)CC3)c(-c3cccc(F)c3)n2)cc1 | -64.4 |
| CC1CCN(CCOCCOc2ccc(Br)cc2Cl)CC1.O=C(O)C(=O)O | -52 |
| COc1cccc(-c2nn(-c3ccc(C)cc3)cc2C(=O)NCC2CCCO2)c1 (centres unmarked) | -0.814 |
| COc1ccc(S(=O)(=O)N(C)C)cc1NC(=O)CCCSc1ccccc1 | -5.8 |
| CCC1CCCN1Cn1cnc2c([nH]c3ccc(OC)cc32)c1=O (centres unmarked) | -35.8 |
| O=C(Nc1ccc(SC(F)F)cc1)C12CCC(CC1)C2 | 5.66 |
| CCOc1ccc(CN(C)CC(=O)NCc2ccc(F)cc2)cc1 | -78.6 |
| CNC(=O)NC(=O)C(C)N1CCN(C/C=C/c2ccccc2)CC1 (centres unmarked) | -32.1 |
| CCCOc1ccc(C2C(C(=O)c3ccc(C)o3)=C(O)C(=O)N2Cc2ccco2)cc1OCC (centres unmarked) | 14.9 |
| CC(=O)c1ccc(N2CCN(C(=O)COc3ccccc3F)CC2)c(F)c1 | -11.1 |
| CCc1ccc(NC2=CC(=O)CC(c3ccco3)C2)cc1 (centres unmarked) | 12.9 |
| Cc1ccc(-n2c(O)c(C=Nc3ccc(S(=O)(=O)Nc4ncccn4)cc3)c3ccccc3c2=O)cc1C | -2.78 |
| CC(CN1CCOCC1)OC(=O)C1COc2ccccc2O1.Cl (centres unmarked) | 7.15 |
| Cc1ccc(-c2nnc3n2CCCCC3)cc1 | 0.609 |
| CN1CCN(C(=O)/C(=C/c2ccccc2)c2ccccc2)CC1 | -33.2 |
| C#CC1CN(Cc2ccccc2)CC(C#C)N1C.Cl (centres unmarked) | 15.1 |
| COc1ccc(Nc2nc(NCCCN3CCOCC3)nc(N)c2[N+](=O)[O-])cc1 | 3.71 |
| CCn1c2ccc(C)cc2c2nnc(SCCN3CCOCC3)nc21 | 4.8 |
| CC1CCCCN1C(=O)CN1CCC(c2nc3ccc(Cl)cc3[nH]2)CC1 (centres unmarked) | 1.51 |
| O=C(CC1NCCNC1=O)Nc1cccc([N+](=O)[O-])c1 (centres unmarked) | 6.97 |

| Compound | hERG current change (%, negative = inhibition) at 1uM [%] |
| --- | --- |
| COc1ccc(OCCCN2CCCC(C)C2)cc1 (centres unmarked) | -2.33 |
| CCCn1cc(CN2CCC(Cc3cccc(F)c3)(C(=O)OCC)CC2)c(C)n1 | -60.3 |
| Br.Cc1ccc(C2=CSC3=NCCN23)cc1 | 11.3 |
| CCOC(=O)c1ccc2c(c1)n(CC)c(/C=C/N(C)c1ccccc1)[n+]2CC.[I-] | -66.2 |
| COCCCn1c(=NC(=O)c2ccncc2)c(C#N)cc2c(=O)n3cccc(C)c3nc21 | -53.3 |
| CSc1ccc(/C=C(/NC(=O)c2ccccc2)C(=O)N2CCN(C)CC2)cc1 | -48.7 |
| CCOc1ccc(/C=N/NC(=O)C2CC2)cc1OC | 19.1 |
| COc1cc(NC(=O)c2cc([N+](=O)[O-])ccc2NC(=O)CNC2CCCCC2C)cc(OC)c1 (centres unmarked) | 17.4 |
| CCN(CCn1cccn1)C(=O)c1cc(COc2ccc(F)c(F)c2)on1 | -27.1 |
| CCN(Cc1ccccc1)CC(O)COC(c1ccc(OC)cc1)c1ccc(OC)cc1 (centres unmarked) | -32.9 |
| Fc1ccc(-n2cc(CNCCc3ccncc3)c(-c3ccccc3Cl)n2)cc1 | -3.18 |
| Cl.OCCN1C2=NCCCN2c2ccccc21 | 10.3 |
| O=C(OCCN1C(=O)c2ccccc2C1=O)c1cccs1 | 11.9 |
| Br.COC(=O)c1ccc(OCCN2C3=NCCN3c3ccccc32)cc1 | -56.5 |
| CN(C)CCCOC(=O)c1cc2ccccc2o1.Cl | 13 |
| Cc1nc2ccccc2nc(C)c1=NOCc1ccc(Cl)cc1Cl | 0.014 |
| O=C(c1cccc(C(F)(F)F)c1)N1CCN(CCc2ccccc2)CC1 | 1.81 |
| CCN(Cc1ccccc1)C(=O)CN1C(=S)NC(C)(C)CC1C (centres unmarked) | 3.12 |
| COc1ccc(NC(C)=[N+](C)CCNS(=O)(=O)c2ccc(Cl)cc2)cc1.[I-] | -59.5 |
| Cc1ccc(S(=O)(=O)N2CCN(c3ccccc3)CC2)cc1C(N)=O | -52 |

Source: article PMC4336329 (PLoS ONE, 2015)
